Experimental data from PubChem BioAssay AID1347416 (National Center for Advancing Translational Sciences (NCATS), 2020).
The campaign covered roughly 4,100 compounds. About 1,600 (39%) were called active. Not shown: some 25% with an inconclusive outcome. Calls come from the whole dose curve; as a rule, active = well fitted inhibition curve with a large enough effect; inconclusive = small, poorly fitted or top-dose-only effect; inactive = no such curve, though single readings can be large or run the other way. The list shows a part of the results.

Experiment: qHTS Validation assay for Inhibitors of Plasmodium falciparum Dd2 growth in vitro; note: nearly all actives have a fitted effect of over 70% in size
Conditions: P. falciparum Dd2 in RBCs, SYBR Green growth, 72 h; series mostly up to 28.7 µM
Outline: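 P. falciparum Dd2-infected red blood cells (2.5% hematocrit, 0.3% parasitemia) grown 72 h at 37 °C under 5% O2 with compounds in a titration, 29 uM to 0.5 nM final. Growth read as SYBR Green-1 fluorescence after ~16 h lysis; artesunate 300 nM as positive control.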
Potency is the fitted concentration of half-maximal effect.

Potency, inactive:
CCc1nnc(NC(=O)c2cc(Cl)ccn2)s1
COc1cc(NC(=O)CSc2nc3nc(C)c(Cc4ccc(C)cc4)c(C)n3n2)cc(OC)c1
COc1cccc(CN2CCC3(C2)NC(=O)c2ccccc2CO3)c1 (configuration not stated)
N#Cc1ccc(CN2C[C@@H]3C(=O)N(CCN4CCc5ccccc5C4)C(=O)[C@@H]3C2)cc1
OC1CCN(c2cc(N3CCOC(c4ccc(F)cc4)C3)ncn2)CC1 (configuration not stated)
Cc1nc(-c2ccccc2OC2CN(S(=O)(=O)Cc3ccccc3F)C2)no1
Cc1ccc(CN2CCNC(=O)C2CC(=O)N(CC(C)C)CC(C)C)cc1 (configuration not stated)
CCn1c(CO)nnc1C1CC(NC(=O)c2cnc3sccn3c2=O)C1 (configuration not stated)
COc1cc(Nc2ncncc2-c2nc(-c3ccccc3)no2)cc(OC)c1OC
COc1ccc(C(=O)Nc2ccc(OCc3cc(=O)n4ccccc4n3)cc2)cc1
C[C@H]1CN=C(N(C)C)N1CCC1CCCCC1
CCn1cnnc1CC1CCN(C(=O)C2CC2)CC1
CC1(CNc2ccccc2)COc2ccc(C(=O)NCCc3ccccc3)cc2N1 (configuration not stated)
O=C(Nc1ccncc1)c1ccc(Cl)c(Cl)c1
Cc1cn2nc(C(=O)N3CCC(NC(=O)c4ccc(F)cc4)CC3)cc2c(=O)[nH]1
CCCNc1ccc(-c2nc(-c3ccncc3)no2)cc1[N+](=O)[O-]
Cc1ccc(NC(=O)Cn2cccc2-c2nc(-c3ccccc3)no2)c(C)c1
COc1ccc(C(=O)N[C@@H]2CCC[C@@H]2C(=O)N2CCN(C(=O)c3ccco3)CC2)cn1
Cc1cccnc1NC(=O)COc1ccc2oc3c(c2c1)CCCC3
CCN(CC)c1ccc(C(=O)NCc2nnc3c(-c4nc(C(C)C)no4)cccn23)cc1
Cc1ccc(C(=O)NC2CCCN(c3cc(-c4ccccc4)[nH]n3)C2)s1 (configuration not stated)
O=C(O)c1cccc(C2CCCN(C(=O)c3ccccc3-n3cccn3)C2)c1 (configuration not stated)
Cc1cc(F)ccc1NC(=O)Cn1c(=O)ccc2cc(S(=O)(=O)N3CCC(C)CC3)ccc21
Cc1ccc(NC(=O)CSc2nc(-c3ccco3)cc(C(F)(F)F)n2)c(C)c1
CC(C)c1noc(-c2cccn3c(CNC(=O)c4cc(F)ccc4Cl)nnc23)n1
CCn1nccc1C(=O)N1CCC(C(=O)N2CCCCCCNC(=O)CC2)CC1
Fc1cc(F)cc(CNc2ncncc2-c2nc(-c3ccccc3)no2)c1
CC(C)(C(=O)N1CCN(Cc2ccccc2)CC(O)C1)c1ccccc1 (configuration not stated)
COc1ccc(CNC(=O)Cn2c(SCC(=O)N(C)c3ccccc3)nc3ccccc32)cc1
CC(C)c1noc(-c2cn(C3CCN(C(=O)COc4ccccc4)CC3)nn2)n1
CCNC(=O)NC(=O)C(C)Sc1nc2ccccc2c(=O)n1-c1cccnc1 (configuration not stated)
Cc1ccc(C)c(OCC(=O)Nc2cc(C(=O)O)cc(C(=O)O)c2)c1
Cc1ccsc1CN1CCCN(S(=O)(=O)c2ccccc2)CCC(=O)NCC1
CC(=O)Nc1cccc(-c2ncc3c(n2)OCCN(Cc2ccccc2)C3=O)c1
COc1cccc(NC(=O)CSc2nc(=O)[nH]c3c2CCCC3)c1

Potency, active:
COc1ccc2nc(N(Cc3cccnc3)C(=O)CCc3ccccc3)sc2c1 6.68 µM
CC1CCN(Cc2c(O)ccc3c(=O)c(Oc4ccccc4Cl)c(C(F)(F)F)oc23)CC1 1.33 µM
COc1ccc(CN2C(=O)C(C)N(C(=O)c3c(F)cccc3F)c3ccccc32)cc1 (configuration not stated) 7.5 µM
Cc1nn(-c2ccc(C(C)(C)C)cc2)c(C)c1[C@@H]1C=C[C@@H](NC(=O)c2ccco2)C1 12.2 µM
Cc1ccccc1NC(=O)Nc1ccc2nc(N3CCN(C)CC3)cc(C)c2c1 1.5 µM
CC1CCCCN1CCCNC(=O)c1ccc2c(c1)sc1nc(-c3ccc(F)cc3)cn12 (configuration not stated) 1.88 µM
COc1ccc(-c2nnc(C[C@@H]3C[C@@H](C(C)C)[C@H](CN4CCC(O)CC4)C=C3C)o2)cc1 9.44 µM
Cc1ccc(C)c(OCCn2cc(C(=O)c3ccco3)c3ccccc32)c1 5.31 µM
Cc1ccccc1OCCn1cc(C(=O)c2ccco2)c2ccccc21 5.31 µM
O=C(Nc1ccc2c(N3CCCC3)ncnc2c1)c1cccc(Br)c1 0.668 µM
CC(=O)Nc1ccc(NC(=O)c2c(C)oc3ccn(Cc4ccc(F)cc4)c(=O)c23)cc1 10.6 µM
Cc1cc(C)c(CN2C(=O)c3ccccc3S(=O)(=O)c3ccc(C(=O)OCC4CCCO4)cc32)c(C)c1 (configuration not stated) 6.68 µM
COc1ccc(NC2=C(c3ccc(OC)cc3)C(=O)c3ccccc32)cc1 5.96 µM
Cc1ccccc1NC(=O)c1c(C)oc2ccc(O)c(CN(C)Cc3ccccc3)c12 2.37 µM
CCOC(=O)c1ccc2c(c1)[C@@H]1C=CC[C@@H]1[C@H](c1cccc(OC)c1OC)N2 2.66 µM
O=c1c2ccccc2nc(/C=C/c2cc(Br)ccc2O)n1CCCO 9.44 µM
CC1=C[C@@H](CNCCN(C)C)[C@H](C(C)C)C[C@H]1Cc1nnc(C(C)(C)C)o1 15.3 µM
CCOc1cc(C(=O)N2CCC(CC3CC(c4ccc(Cl)cc4)=NO3)(C(=O)NCC3CCCCC3)CC2)cc(OCC)c1OCC (configuration not stated) 0.842 µM
CC1=C(C(=O)Nc2ccc(C)cc2C)C(c2ccc([N+](=O)[O-])cc2)n2ncc(C(=O)Nc3ccc(F)cc3)c2N1 (configuration not stated) 2.99 µM
CC(C)CN(Cc1cc(=O)oc2cc3c(cc12)CCCC3)CC(C)C 15 µM
Cc1noc(C)c1-c1cc2c(cc(C)n2CCN(C)C)c(-c2cccc(O)c2)n1 17.2 µM
CCN(CC)CCCC(C)Nc1cc(/C=C/c2ccccc2Cl)nc2cc(Cl)ccc12 (configuration not stated) 0.842 µM
O[C@H]1CC[C@@H](Cc2cc(-c3ccc(F)cc3)on2)O[C@@H]1CNC1CCCCC1 2.43 µM
CCn1c(N2CCC(C)CC2)nc2c1c(=O)n(C)c(=O)n2C 5.96 µM
Cc1ccc(Nc2cc(C)nn2-c2nc(C)cc(C)n2)cc1 6.68 µM
Oc1ccccc1C1=NN(c2ccccc2)C(c2ccccc2)C1 (configuration not stated) 7.5 µM
Cn1nc(C(F)(F)F)c(-c2ccc(F)cc2)c1NC(=O)Nc1ccc(F)cc1 1.88 µM
Cc1noc(C)c1-c1cc2c(cc(C)n2CCN(C)C)c(Nc2ccn(C)n2)n1 13.7 µM
O=C(NC(c1ccc(Cl)cc1)c1cc(Cl)c2cccnc2c1O)c1cccnc1 (configuration not stated) 5.96 µM
O=C(NC(=S)Nc1ccc(NC(=O)c2cccs2)cc1)c1ccco1 9.44 µM
COc1ccc(CCNC(=O)CCc2c(C)nc3c(c(C)nn3-c3ccc(C)c(C)c3)c2C)cc1OC 0.668 µM
O=C(Nc1nc(-c2ccccn2)cs1)Nc1ccc(F)cc1F 5.31 µM
COc1ccc(-n2nc(C)c([C@@H]3C=C[C@@H](NCc4ccc(F)cc4)C3)c2C)cc1 1.37 µM
COc1ccc2[nH]c(C)c(CCN(Cc3cccs3)C(=S)Nc3ccc(F)cc3)c2c1 4.22 µM
O=C(NCCc1cccnc1)c1ccc(-c2nnc3ccc(NC(=O)C4CCC4)cn23)cc1 6.68 µM
CCCN(CCC)CCCNc1ccc(C(=O)Nc2cccc(OC)c2)cc1[N+](=O)[O-] 5.96 µM
O=C(Nc1cccnc1)c1cc(-c2cccnc2)nc2ccc(Br)cc12 2.66 µM
CCC(=O)C1=C(c2ccc(OC)c(OC)c2)N(C(=O)CC)n2c(CC)nnc2S1 4.73 µM
Cc1cc(N2CCN(C)CC2)nc2ccc(NC(=O)c3ccc(Br)o3)cc12 6.68 µM
O=S(=O)(c1ccc(Cl)cc1)N1CCN(C(=S)Nc2ccccc2F)CC1 2.37 µM
COc1cc(OC)c(NC2=CC(=O)C(=O)c3ccccc32)cc1Cl 2.99 µM
COc1ccc(-c2nnc(C[C@@H]3C[C@@H](C(C)C)[C@H](CNCc4cccnc4)C=C3C)o2)cc1 6.68 µM
Cc1ccccc1CN1C[C@@H]2C[C@@H](c3cn[nH]c3-c3ccccc3)N3CCC[C@@]23C1=O 15 µM
CCN(C(=O)Cn1c(=O)n(Cc2ccc3c(c2)OCO3)c(=O)c2ccc(C(=O)NC3CCCCC3)cc21)c1cccc(C)c1 6.68 µM
COc1cc(Br)c(C2CC(=O)Nc3cc4c(cc32)OCCO4)cc1OC (configuration not stated) 2.37 µM
COc1ccccc1NS(=O)(=O)c1cc(NC(=O)c2cccc(S(=O)(=O)N(C)C)c2)ccc1N1CCOCC1 7.5 µM
COc1ccccc1CN1CCC(CNC(=O)c2cnn(-c3cccc(Cl)c3)c2C2CCN(C(=O)OC(C)(C)C)CC2)CC1 7.5 µM
Cc1cccc(CN2CCN(C(=O)CCl)CC2)c1 13.3 µM
O=C(Nc1ccsc1C(=O)NC1CCCCC1)c1ccc(F)cc1 6.68 µM
CCOC(=O)c1cc(C)n(Cc2ccc(OCC)c(OC)c2)c1C 10.6 µM
CCOC(=O)c1ccccc1NC(=O)c1cn(CC(C)C)c(=O)c2cc(OC)c(OC)cc12 8.41 µM
CCN1CCN(Cc2c(O)ccc3c(=O)c(Oc4ccccc4C(C)C)c(C(F)(F)F)oc23)CC1 0.596 µM
